Inconclusive results are not listed. Entries that show only a call come without a potency. Activity calls are given as the source filed them. The call rests on the fitted dose curve; in most records, active means well fitted curve in the direction sought with a large enough effect; inconclusive means small, poorly fitted or top-dose-only effect, or another doubt; inactive means no such curve, though single readings can be large; an effect the other way counts as inactive or inconclusive.
Tests used:
[1] = biological target: Flap endonuclease 1 (Homo sapiens) (UniProt P39748); test: qHTS Validation Assay for the Inhibitors of Human Flap endonuclease 1 (FEN1) (AID 488816)
Procedure, shortened: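 qHTS format: compounds and 10 nM FEN1 incubated 15 min at room temperature before adding 50 nM substrate. Cleavage followed by reads at 0 and 15 min; normalized data fitted to a four-parameter Hill curve.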

[2] = biological target: M-phase phosphoprotein 8 (Homo sapiens) (UniProt Q99549); test: qHTS Validation Assay for Inhibitors for MPP8 Chromodomain Interactions with Methylated Histone Tails (AID 488949); further: nearly all actives have a fitted effect of over 55% in size; further: potency means the concentration at half of the fitted maximal effect
Procedure, shortened: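 50 nM MPP8 + 50 nM b-H3K9me3 peptide, PBS pH 7.4/0.01% Tween-20, 30 min RT; + cpd 30 min RT; + AlphaScreen donor/Ni-chelate acceptor beads 10 ug/mL final, 30 min dark; luminescence read.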

[3] = biological target: Chromobox protein homolog 1 (Homo sapiens) (UniProt P83916); test: qHTS Validation Assay for Inhibitors of HP1-beta Chromodomain Interactions with Methylated Histone Tails (AID 488953); further: nearly all actives have a fitted effect of over 50% in size; further: potency means the concentration at half of the fitted maximal effect
Procedure, shortened: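 AlphaScreen proximity signal from streptavidin donor and nickel chelate acceptor beads (final 10 ug/mL) after 30 min dark incubation. Compounds had 30 min at room temperature with preformed complex of 50 nM HP1-beta and 50 nM b-H3(1-18)K9me3 in PBS pH 7.4 with 0.01% Tween-20.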

[4] = biological target: Methanococcus maripaludis chaperonin (MmCpn) (UniProt Q6LX38); test: High-Throughput Screening for Modulators of Cytosolic Chaperonin Activity: MmCpn Primary Screen (AID 488978);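 further: 50 nM MmCpn enzyme hydrolysing 30 µM ATP at 37 °C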
Procedure, shortened: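 Steps: chaperonin 50 nM final; add compound, 5 min RT; start with ATP, 30 uM final; hold 10 min at 37C; add ADP Transcreener HTRF reagent, 5 min; read ex 320, em 590 and 665 nm.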

[5] = biological target: Transient receptor potential cation channel subfamily V member 1 (Homo sapiens) (UniProt Q8NER1); test: HTS Assay for Compounds that Act as Enhancers of the Vanilloid Receptor 1 (AID 488979)
Procedure, shortened: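 Calcium influx kinetics via Fluo-8 (480/520 nm) in TRPV1-expressing cells, 2000/well cultured overnight at 35.5C. Compound-alone read 3 min (agonist phase), followed by EC20 capsaicin challenge for 2 min (enhancer phase).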

[6] = biological target: D(1A) dopamine receptor (Homo sapiens) (UniProt P21728); test: HTS Assay for Allosteric Agonists of the Human D1 Dopamine Receptor: Primary Screen for Agonists (AID 488981)
Procedure, shortened: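 Calcium flux in an inducible, force-coupled HEK293 Trex D1 line (overnight at 30 C): agonist mode is the 180 s kinetic read after compound; potentiator mode is the following 180 s read after dopamine at EC20.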

[7] = biological target: D(1A) dopamine receptor (Homo sapiens) (UniProt P21728); test: HTS Assay for Allosteric Agonists of the Human D1 Dopamine Receptor: Primary Screen for Potentiators (AID 488982); further: potency means the concentration at half of the fitted maximal effect
Text: Dopamine receptors (DARs) are involved in the etiology and/or therapy of a number of neuropsychiatric and endocrine disorders. For instance, all receptor-based antiparkinsonian drugs work via stimulating the […] DAR subtype whereas all FDA-approved antipsychotic agents are antagonists of this receptor. […] There are three different types of allosteric modulators that we are seeking, two of which will stimulate or augment receptor signaling, allosteric agonists and potentiators, while the third, allosteric antagonists, will attenuate receptor signaling. The present primary screening assay measures compound agonism by tracking calcium flux in a […], inducible Hek293 Trex D1 cell line.
Freshly passaged cells are plated in 1536 well black, clear bottom plates at a density of 4000 cells/well in 3 ul of complete media containing 1x tetracycline inducer. After an overnight incubation at 30 C in 5% CO2, cells are loaded with 2 ul of the no wash Calcium Assay Kit (ABD Bioquest) and incubated at room temperature for 30 to 90 minutes. A 10 cycle (1 second/cycle) baseline measurement is taken and then the FDSS online 1536 pintool delivers 23 nl of compound library (as well as dopamine controls) to the plate. The plate is measured for kinetically at 1 cycle/sec for 180 seconds and is considered to be the agonist portion of the assay (eg, compounds which activate a positive calcium response during this portion are flagged as potential agonists). Following the 180 second read, 1 ul of an EC20 of dopamine is delivered by an onboard pipette head. Measurements are taken kinetically for an additional 180 seconds.

[8] = biological target: D(1A) dopamine receptor (Homo sapiens) (UniProt P21728); test: HTS Assay for Allosteric Agonists of the Human D1 Dopamine Receptor: Primary Screen for Antagonists (AID 488983);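 further: calcium flux response to an EC80 dopamine challenge measured with no-wash dye; nearly all actives have a fitted effect of over 65% in size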
Procedure, shortened: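 Calcium-flux read-out in inducible HEK293 T-REx cells expressing D1, dye-loaded 30–90 min at room temperature. Kinetic reads: 180 s after compound (agonist phase), then 180 s after an EC80 dopamine challenge.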

[9] = biological target: ATP-dependent 6-phosphofructokinase (Trypanosoma brucei brucei) (UniProt O15648); test: qHTS Assay to Find Inhibitors of T. brucei phosphofructokinase: hit validation (AID 492961);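 further: luminescence reports ADP formed as PFK phosphorylates fructose-6-phosphate with ATP; series mostly up to about 51 µM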
Procedure, shortened: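 ADP-Glo luminescence read-out of ADP formed by 1.25 nM PFK from 0.1 mM ATP and 0.5 mM F6P (TEA pH 8.0, 45 min, RT). Compounds titrated; activity normalized to no-enzyme and full-enzyme controls.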

[10] = biological target: Thyrotropin receptor (Homo sapiens) (UniProt P16473); test: qHTS Assay for Antagonists of the Thyroid Stimulating Hormone Receptor (AID 488980); further: series mostly up to about 58 µM
Procedure, shortened: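 Readout is cAMP by HTRF competition between cellular cAMP and cAMP-d2 for a cryptate-labelled antibody. Antagonism was assessed in TSHR-transfected HEK293 cells stimulated with 4 nM TSH (EC80, final) in the presence of RO 20-1724.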

Chain of M-phase phosphoprotein 8 (Homo sapiens) (Q99549 whole entry, looked up): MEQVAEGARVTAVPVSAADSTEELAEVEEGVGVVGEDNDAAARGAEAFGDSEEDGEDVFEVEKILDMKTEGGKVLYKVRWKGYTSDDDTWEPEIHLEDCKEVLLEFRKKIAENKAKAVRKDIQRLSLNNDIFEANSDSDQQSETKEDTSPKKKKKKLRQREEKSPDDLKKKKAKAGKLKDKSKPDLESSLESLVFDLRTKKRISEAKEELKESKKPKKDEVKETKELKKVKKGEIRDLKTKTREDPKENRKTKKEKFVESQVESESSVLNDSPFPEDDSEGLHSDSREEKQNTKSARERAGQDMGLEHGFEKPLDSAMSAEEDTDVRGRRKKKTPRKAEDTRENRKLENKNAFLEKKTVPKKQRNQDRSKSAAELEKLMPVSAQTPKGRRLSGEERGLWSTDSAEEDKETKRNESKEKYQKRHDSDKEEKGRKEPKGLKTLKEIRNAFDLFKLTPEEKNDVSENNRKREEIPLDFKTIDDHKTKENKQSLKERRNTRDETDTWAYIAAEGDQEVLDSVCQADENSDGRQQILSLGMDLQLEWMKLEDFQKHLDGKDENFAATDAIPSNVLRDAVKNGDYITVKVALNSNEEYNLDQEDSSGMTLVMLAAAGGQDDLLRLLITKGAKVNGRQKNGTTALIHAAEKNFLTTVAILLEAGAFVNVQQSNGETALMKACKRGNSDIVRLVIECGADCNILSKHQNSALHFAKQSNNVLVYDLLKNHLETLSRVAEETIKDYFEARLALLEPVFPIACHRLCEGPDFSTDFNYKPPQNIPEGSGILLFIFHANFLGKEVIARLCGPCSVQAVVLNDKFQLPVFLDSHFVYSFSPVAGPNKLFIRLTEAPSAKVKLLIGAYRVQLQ
Chain of ATP-dependent 6-phosphofructokinase (Trypanosoma brucei brucei) (O15648 whole entry, looked up): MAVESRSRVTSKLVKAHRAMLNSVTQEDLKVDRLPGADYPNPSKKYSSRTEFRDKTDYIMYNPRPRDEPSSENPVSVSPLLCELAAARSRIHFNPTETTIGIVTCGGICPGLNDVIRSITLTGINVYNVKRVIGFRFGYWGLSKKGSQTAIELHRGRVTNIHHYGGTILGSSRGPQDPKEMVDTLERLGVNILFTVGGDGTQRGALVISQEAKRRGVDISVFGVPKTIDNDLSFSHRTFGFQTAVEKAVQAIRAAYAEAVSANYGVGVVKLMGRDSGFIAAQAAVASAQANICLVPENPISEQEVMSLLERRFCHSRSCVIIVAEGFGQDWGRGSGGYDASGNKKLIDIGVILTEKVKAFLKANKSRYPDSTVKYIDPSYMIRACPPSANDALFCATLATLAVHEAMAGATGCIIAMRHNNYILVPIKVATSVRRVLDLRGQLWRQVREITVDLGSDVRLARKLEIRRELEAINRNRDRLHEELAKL
Chain of Chromobox protein homolog 1 (Homo sapiens) (P83916 whole entry, looked up): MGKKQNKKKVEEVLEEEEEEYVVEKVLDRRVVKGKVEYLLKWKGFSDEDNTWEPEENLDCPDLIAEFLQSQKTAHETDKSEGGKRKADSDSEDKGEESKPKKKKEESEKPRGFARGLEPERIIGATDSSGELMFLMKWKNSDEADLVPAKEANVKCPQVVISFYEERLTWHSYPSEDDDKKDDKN
Chain of Flap endonuclease 1 (Homo sapiens) (P39748 whole entry, looked up): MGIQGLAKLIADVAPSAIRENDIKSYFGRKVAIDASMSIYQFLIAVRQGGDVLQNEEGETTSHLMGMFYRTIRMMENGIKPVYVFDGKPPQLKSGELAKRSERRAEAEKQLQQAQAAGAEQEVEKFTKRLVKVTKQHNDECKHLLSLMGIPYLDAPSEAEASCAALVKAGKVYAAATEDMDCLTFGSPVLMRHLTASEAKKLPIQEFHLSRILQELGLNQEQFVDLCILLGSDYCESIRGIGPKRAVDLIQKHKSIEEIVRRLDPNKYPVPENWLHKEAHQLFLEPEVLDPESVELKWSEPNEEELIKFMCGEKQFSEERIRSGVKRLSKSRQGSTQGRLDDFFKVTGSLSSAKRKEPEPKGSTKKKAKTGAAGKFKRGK
Chain of D(1A) dopamine receptor (Homo sapiens) (P21728 whole entry, looked up): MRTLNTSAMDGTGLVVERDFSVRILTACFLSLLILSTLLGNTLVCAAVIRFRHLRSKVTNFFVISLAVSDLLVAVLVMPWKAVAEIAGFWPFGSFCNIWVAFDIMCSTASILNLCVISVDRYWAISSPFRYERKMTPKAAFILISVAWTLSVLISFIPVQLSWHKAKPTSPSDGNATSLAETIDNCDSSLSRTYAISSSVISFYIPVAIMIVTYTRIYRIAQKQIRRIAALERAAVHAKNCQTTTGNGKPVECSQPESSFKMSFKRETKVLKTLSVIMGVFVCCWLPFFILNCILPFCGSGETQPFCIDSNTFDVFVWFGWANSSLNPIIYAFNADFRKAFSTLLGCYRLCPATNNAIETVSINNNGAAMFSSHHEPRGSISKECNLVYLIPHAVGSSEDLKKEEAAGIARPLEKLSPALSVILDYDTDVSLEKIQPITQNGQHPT
Chain of Transient receptor potential cation channel subfamily V member 1 (Homo sapiens) (Q8NER1 whole entry, looked up): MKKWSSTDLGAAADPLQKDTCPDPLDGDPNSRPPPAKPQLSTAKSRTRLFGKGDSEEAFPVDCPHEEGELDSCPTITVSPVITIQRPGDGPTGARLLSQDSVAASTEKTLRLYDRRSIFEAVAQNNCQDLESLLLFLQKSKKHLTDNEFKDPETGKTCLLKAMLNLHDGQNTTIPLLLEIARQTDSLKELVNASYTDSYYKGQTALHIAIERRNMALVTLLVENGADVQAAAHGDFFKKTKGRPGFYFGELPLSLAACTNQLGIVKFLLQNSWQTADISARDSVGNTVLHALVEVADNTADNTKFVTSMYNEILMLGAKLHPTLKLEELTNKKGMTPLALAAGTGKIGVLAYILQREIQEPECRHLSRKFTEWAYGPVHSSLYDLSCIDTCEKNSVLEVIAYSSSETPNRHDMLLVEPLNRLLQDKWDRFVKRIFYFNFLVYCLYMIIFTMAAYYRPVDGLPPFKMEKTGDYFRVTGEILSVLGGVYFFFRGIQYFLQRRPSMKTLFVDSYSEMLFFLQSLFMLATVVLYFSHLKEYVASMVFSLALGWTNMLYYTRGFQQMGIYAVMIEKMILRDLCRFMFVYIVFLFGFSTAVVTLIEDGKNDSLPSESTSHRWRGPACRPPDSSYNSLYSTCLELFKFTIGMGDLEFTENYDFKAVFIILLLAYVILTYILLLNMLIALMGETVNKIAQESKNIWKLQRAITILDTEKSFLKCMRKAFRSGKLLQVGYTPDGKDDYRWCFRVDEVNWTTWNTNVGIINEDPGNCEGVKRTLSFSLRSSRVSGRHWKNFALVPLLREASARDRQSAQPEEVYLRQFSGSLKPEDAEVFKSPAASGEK
Chain of Thyrotropin receptor (Homo sapiens) (P16473 whole entry, looked up): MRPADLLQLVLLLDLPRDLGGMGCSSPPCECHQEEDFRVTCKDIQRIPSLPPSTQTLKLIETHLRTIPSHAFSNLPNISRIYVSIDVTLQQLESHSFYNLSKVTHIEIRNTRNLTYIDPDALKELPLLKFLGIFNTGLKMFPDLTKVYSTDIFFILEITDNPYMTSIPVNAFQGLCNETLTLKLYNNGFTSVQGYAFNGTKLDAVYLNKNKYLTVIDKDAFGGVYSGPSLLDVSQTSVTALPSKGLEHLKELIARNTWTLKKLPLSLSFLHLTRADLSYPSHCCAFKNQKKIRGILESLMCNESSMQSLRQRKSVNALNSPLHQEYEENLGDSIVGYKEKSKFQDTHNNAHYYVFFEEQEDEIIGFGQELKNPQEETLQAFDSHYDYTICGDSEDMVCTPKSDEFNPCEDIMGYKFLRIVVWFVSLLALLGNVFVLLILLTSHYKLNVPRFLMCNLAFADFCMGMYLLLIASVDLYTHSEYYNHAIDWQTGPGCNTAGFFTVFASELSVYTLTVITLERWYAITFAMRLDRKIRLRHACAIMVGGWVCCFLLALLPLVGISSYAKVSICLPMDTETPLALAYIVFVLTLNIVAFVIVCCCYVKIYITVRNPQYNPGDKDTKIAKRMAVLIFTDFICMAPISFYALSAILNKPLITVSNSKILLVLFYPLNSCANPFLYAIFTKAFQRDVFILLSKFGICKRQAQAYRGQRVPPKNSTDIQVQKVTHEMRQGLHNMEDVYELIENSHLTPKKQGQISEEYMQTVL
Chain of Methanococcus maripaludis chaperonin (MmCpn) (Q6LX38 1-543): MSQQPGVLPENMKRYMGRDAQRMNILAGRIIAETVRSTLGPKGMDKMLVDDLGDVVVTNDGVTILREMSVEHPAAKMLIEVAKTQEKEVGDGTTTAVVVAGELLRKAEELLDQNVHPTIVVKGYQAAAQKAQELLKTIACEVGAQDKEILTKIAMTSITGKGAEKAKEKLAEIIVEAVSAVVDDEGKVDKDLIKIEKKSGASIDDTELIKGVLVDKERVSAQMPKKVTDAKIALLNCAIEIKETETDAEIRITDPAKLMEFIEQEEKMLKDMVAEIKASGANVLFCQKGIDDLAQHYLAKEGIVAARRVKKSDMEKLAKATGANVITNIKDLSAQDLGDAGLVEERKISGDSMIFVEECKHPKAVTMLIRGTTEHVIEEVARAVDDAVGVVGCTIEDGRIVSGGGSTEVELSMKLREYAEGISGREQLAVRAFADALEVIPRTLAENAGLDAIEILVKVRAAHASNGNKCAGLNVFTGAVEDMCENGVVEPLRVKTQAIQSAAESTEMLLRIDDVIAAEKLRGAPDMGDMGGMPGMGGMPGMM

With `NC(=O)CN1CCCC1=O` the outcome [1] was “inactive”, the Potency [2] was “inactive” and the Potency [3] was “inactive”. For the same molecule, the outcome [4] was “inactive”, the outcome [5] was “inactive” and the outcome [6] was “inactive”. The Potency [7] was “inactive”, the Potency [8] was “inactive” and the Potency [9] was “inactive”.

`COP(=O)(OC)OC=C(Cl)Cl` was tested, and the Potency [9] was “inactive”.

With `CCOC(=O)Nc1ccc(NCc2ccc(F)cc2)nc1N` the outcome [1] was “inactive” and the Potency [3] was 39.8 µM (active).

For `Brc1c(NC2=NCCN2)ccc2nccnc12`, the outcome [1] was “inactive”.

In the case of `CCC(=O)O[C@H]1CC[C@H]2[C@@H]3CCC4=CC(=O)CC[C@]4(C)[C@H]3CC[C@]12C`, the Potency [9] was “inactive”.

With `CC(C)NCC(O)c1ccc(N)c(C#N)c1` (stereo not given) the Potency [9] was “inactive”.

For `NCc1cccnc1`, the Potency [9] was “inactive”.

With `NC(N)=NC(=O)c1nc(Cl)c(N)nc1N` the outcome [1] was “inactive”.

For `OC(c1ccccc1)(c1ccccc1)C1CCNCC1`, the Potency [9] was “inactive”.

In the case of `c1ccc2nc(N3CCNCC3)ccc2c1`, the Potency [2] was “inactive” and the outcome [5] was “inactive”.

For `CC(N)C(=O)OC(C)(C)Cc1ccc(Cl)cc1` (stereo not given), the Potency [2] was “inactive”, the outcome [5] was “inactive” and the outcome [10] was “inactive”.

With `C=CCOC(Cn1ccnc1)c1ccc(Cl)cc1Cl` (stereo not given) the Potency [9] was “inactive”.

For `C[N+](C)(C)CCCCCCCCCC[N+](C)(C)C`, the outcome [1] was “inactive”.

In the case of `NC(N)=NCCC[C@H](N)C(=O)O`, the outcome [1] was “inactive” and the Potency [3] was “inactive”.

`CCCCCCCCC(=O)NCc1ccc(O)c(OC)c1` was tested, and the Potency [2] was “inactive” and the outcome [10] was “inactive”.

For `COC(=O)C1=C(C)NC(C)=C(C(=O)OC)C1c1ccccc1[N+](=O)[O-]`, the Potency [2] was 39.8 µM (active), the Potency [3] was 35.5 µM (active) and the Potency [7] was 2.59 µM (active).

For `O=C1CC2(CCCC2)CC(=O)N1CCCCN1CCN(c2ncccn2)CC1`, the Potency [3] was “inactive”.

`CNC(=O)Oc1ccc2c(c1)[C@]1(C)CCN(C)[C@@H]1N2C` was tested, and the Potency [2] was “inactive”.

With `CCN(CC)CCOC(=O)C(C)(c1ccccc1)c1ccccc1` the Potency [9] was “inactive”.
